Test results: PubChem BioAssay
For part of these data: Results with a measured potency or affinity are listed apart. Activity calls are given as the source filed them. Unless noted, how the calls were made is not given here.

Columns and labels:
[1] = antimalarial activity against Dd2 strain (AID 2302;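 active means growth inhibition above 50% at the single 2 µM test dose, taken to imply half-maximal potency below 2 µM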;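 further: 0% = DMSO untreated growth and 100% = chloroquine plus artemisinin killed control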); conditions: P. falciparum Dd2 in RBCs, LDH growth readout, 72 h; at 2 µM; active compounds read high
[2] = human hepatoma cell viability loss – ATP luminescence, cytotoxicity control for P. falciparum antimalarial project, primary screen (AID 2303;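 active means inhibition above 50%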;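 further: 0% = DMSO wells and 100% = digitonin-killed cells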); conditions: HepG2 viability, 24-48 h, at 10 µM, active compounds read high
[3] = biological target: L-lactate dehydrogenase (Plasmodium falciparum (isolate CDC / Honduras)) (UniProt Q27743); assay: PfLDH activity inhibition – cell lysate, 3D7 strain, counter-screen for P. falciparum growth inhibition project (AID 2304);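 further: 0% = vehicle and 100% = reference inhibitor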; conditions: P. falciparum 3D7 crude extract, LDH APAD/NBT absorbance; at 2 µM; active compounds read high
[4] = inhibition of 3D7 malaria parasite growth – strain 3D7 (AID 2306);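 further: 0% = DMSO wells and 100% = chloroquine plus artemisinin control wells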; conditions: P. falciparum 3D7 erythrocytic growth, LDH absorbance, 72 h; at 2 µM; active compounds read high
[5] = biological target: Calcium-dependent protein kinase 1 (Plasmodium falciparum (isolate 3D7)) (UniProt P62344); assay: PfCDPK1 kinase inhibitors, biochemical, TCAMS library (AID 1159585; cut-off not given, nearly all actives have IC50 up to about 0.98 µM;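 further: inhibitors leave more ATP so luminescence rises with inhibition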); conditions: recombinant PfCDPK1, Kinase-Glo ATP depletion luminescence
[6] = biological target: Plasmodium falciparum protein kinase 6 (PK6, PF3D7_1337100) (UniProt Q8IDW1); assay: PfPK6 kinase inhibitors, biochemical, TCAMS library (AID 1159586); conditions: recombinant PfPK6, Kinase-Glo ATP depletion luminescence
[7] = biological target: Protein kinase 7 (PK7), Plasmodium falciparum 3D7 (PF3D7_0213400) (UniProt Q7YTF7); assay: inhibition of Plasmodium PK7 catalytic activity – biochemical, TCAMS antimalarial set, Kinase-Glo luminescence (AID 1159587); conditions: recombinant PfPK7, Kinase-Glo ATP depletion luminescence
[8] = biological target: Calcium-dependent protein kinase 4 (Plasmodium falciparum (isolate 3D7)) (UniProt Q8IBS5); assay: PfCDPK4 kinase inhibitors, biochemical, TCAMS library (AID 1159588; cut-off not given, nearly all actives have IC50 up to about 0.91 µM); conditions: recombinant PfCDPK4, Kinase-Glo ATP depletion luminescence
Calcium-dependent protein kinase 4 (Plasmodium falciparum (isolate 3D7)), sequence (Q8IBS5 whole entry, looked up): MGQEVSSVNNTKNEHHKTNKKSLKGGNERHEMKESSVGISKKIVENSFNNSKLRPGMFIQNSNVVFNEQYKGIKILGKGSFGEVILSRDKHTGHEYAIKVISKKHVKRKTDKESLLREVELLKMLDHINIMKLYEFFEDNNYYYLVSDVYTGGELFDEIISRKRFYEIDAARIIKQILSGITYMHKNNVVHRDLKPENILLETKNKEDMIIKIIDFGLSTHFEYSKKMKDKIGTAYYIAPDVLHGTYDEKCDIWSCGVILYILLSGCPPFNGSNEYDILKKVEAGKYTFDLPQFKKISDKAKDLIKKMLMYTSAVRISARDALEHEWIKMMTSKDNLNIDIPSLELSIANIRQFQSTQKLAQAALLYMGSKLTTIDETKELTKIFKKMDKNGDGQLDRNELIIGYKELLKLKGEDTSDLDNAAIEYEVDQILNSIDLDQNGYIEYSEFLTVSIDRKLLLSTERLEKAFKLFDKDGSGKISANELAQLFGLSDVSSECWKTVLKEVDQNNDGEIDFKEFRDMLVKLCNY

Calcium-dependent protein kinase 1 (Plasmodium falciparum (isolate 3D7)), sequence (P62344 whole entry, looked up): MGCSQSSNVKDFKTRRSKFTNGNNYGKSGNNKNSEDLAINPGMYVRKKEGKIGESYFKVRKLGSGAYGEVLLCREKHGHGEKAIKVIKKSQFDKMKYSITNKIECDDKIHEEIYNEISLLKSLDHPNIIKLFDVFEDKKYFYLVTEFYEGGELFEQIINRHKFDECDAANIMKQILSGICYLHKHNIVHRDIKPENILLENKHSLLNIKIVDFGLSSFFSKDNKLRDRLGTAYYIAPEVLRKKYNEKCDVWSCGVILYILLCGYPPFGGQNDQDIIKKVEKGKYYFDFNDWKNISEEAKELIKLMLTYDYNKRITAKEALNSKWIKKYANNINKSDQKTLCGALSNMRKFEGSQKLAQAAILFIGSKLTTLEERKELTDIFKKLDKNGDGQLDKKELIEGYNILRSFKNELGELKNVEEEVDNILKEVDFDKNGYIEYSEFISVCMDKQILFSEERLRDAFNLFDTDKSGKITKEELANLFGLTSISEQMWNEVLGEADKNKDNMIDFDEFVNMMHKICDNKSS
Plasmodium falciparum protein kinase 6 (PK6, PF3D7_1337100), sequence (Q8IDW1 1-305): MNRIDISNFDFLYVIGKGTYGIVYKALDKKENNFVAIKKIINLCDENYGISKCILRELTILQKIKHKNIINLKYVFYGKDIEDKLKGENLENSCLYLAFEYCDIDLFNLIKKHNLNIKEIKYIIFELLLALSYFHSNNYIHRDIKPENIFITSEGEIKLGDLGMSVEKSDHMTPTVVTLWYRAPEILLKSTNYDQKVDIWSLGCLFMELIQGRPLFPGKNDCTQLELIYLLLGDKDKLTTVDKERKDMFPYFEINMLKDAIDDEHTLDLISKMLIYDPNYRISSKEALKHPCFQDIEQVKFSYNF
L-lactate dehydrogenase (Plasmodium falciparum (isolate CDC / Honduras)), sequence (Q27743 whole entry, looked up): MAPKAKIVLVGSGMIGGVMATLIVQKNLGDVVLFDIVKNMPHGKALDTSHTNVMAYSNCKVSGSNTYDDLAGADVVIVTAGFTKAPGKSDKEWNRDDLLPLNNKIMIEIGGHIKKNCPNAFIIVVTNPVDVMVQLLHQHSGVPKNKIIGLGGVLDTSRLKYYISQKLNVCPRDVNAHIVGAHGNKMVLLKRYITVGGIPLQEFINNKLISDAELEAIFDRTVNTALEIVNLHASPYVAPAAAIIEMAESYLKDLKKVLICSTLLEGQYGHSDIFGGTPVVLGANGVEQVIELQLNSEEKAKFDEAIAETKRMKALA
Protein kinase 7 (PK7), Plasmodium falciparum 3D7 (PF3D7_0213400), sequence (Q7YTF7 1-343): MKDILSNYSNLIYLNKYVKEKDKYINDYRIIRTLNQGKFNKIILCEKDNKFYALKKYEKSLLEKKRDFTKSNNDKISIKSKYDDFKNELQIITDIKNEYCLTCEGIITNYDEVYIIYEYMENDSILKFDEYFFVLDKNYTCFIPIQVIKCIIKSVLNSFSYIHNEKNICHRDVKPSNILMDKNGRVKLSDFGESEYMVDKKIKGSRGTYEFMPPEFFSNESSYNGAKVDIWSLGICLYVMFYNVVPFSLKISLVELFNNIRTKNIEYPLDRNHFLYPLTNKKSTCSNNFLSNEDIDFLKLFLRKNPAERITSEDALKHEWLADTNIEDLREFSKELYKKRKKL

Cc1ccccc1C1CCN(C2CCC(NC(=O)c3cc4cc(C(C)C)ccc4[nH]3)CC2)CC1 (stereo not drawn)
active: growth inhibition [1] 100% | inhibition [2] 100% | growth inhibition [4] 99%
inactive: inhibition [3] -3% | outcome [5] | outcome [6] | outcome [7] | outcome [8]

Clc1cc(Cl)c2c(c1)C(NCCCNc1nc3ccccc3[nH]1)CCO2 (stereo not drawn)
active: growth inhibition [4] 101%
inactive: growth inhibition [1] 31% | inhibition [2] 28% | inhibition [3] -4% | outcome [5] | outcome [6] | outcome [7] | outcome [8]

C[C@H]1CN(Cc2cccc(-c3cc(CNC(=O)c4cccc(CN5CCN(CCOc6ccccc6)CC5)c4)ccc3F)c2)CCN1
inactive: inhibition [3] 4% | outcome [5] | outcome [6] | outcome [7] | outcome [8]
active: growth inhibition [1] 88% | inhibition [2] 59% | growth inhibition [4] 91%

COc1cccc2c(Oc3ccccc3C)ccnc12
inactive: growth inhibition [1] 45% | inhibition [2] -7% | inhibition [3] 4% | outcome [5] | outcome [6] | outcome [7] | outcome [8]
active: growth inhibition [4] 85%

COc1ccc(Cn2c(=O)[nH]c3cc(C(=O)NC4CCN(Cc5ccccc5)CC4)ccc3c2=O)cc1
active: growth inhibition [4] 97%
inactive: growth inhibition [1] 45% | inhibition [2] 10% | inhibition [3] -7% | outcome [5] | outcome [6] | outcome [7] | outcome [8]

COc1cccc2cc(C(=O)N[C@@H](CC(C)C)C(=O)N[C@H](/C=N/N3CC(=O)NC3=O)CC(C)C)oc12
inactive: inhibition [2] 3% | inhibition [3] 2% | outcome [5] | outcome [6] | outcome [7] | outcome [8]
active: growth inhibition [1] 64% | growth inhibition [4] 86%

COc1ccc(Nc2nccc(N3CCC(NC(=O)Nc4cc(C)ccc4C)C3)n2)cc1 (stereo not drawn)
active: growth inhibition [4] 91%
inactive: growth inhibition [1] 37% | inhibition [2] 10% | inhibition [3] -8% | outcome [5] | outcome [6] | outcome [7] | outcome [8]

COc1ccc(-c2cccc(NC(=O)c3ccc(Cl)cc3)c2)cc1CN1CCNCC1
active: inhibition [2] 52% | growth inhibition [4] 96%
inactive: growth inhibition [1] 22% | inhibition [3] -3% | outcome [5] | outcome [6] | outcome [7] | outcome [8]

CC(CCON1C(N)=NC(N)=NC1(C)C)c1ccc(Cl)c(Cl)c1 (stereo not drawn)
active: growth inhibition [1] 97% | inhibition [2] 60% | growth inhibition [4] 98%
inactive: inhibition [3] -3% | outcome [5] | outcome [6] | outcome [7] | outcome [8]

CC(C)CN1CCCN(Cc2cccc(NC(=O)c3ccc(-c4ccccc4)cc3)c2)CC1
active: growth inhibition [4] 99%
inactive: growth inhibition [1] 24% | inhibition [2] 30% | inhibition [3] 1% | outcome [5] | outcome [6] | outcome [7] | outcome [8]

COc1ccc(C(O)CNC(C)CCc2ccc(F)cc2)cc1C(F)(F)F (stereo not drawn)
active: growth inhibition [1] 98% | inhibition [2] 92% | growth inhibition [4] 99%
inactive: inhibition [3] 3% | outcome [5] | outcome [6] | outcome [7] | outcome [8]

O=C(/C=C/c1ccc(Cl)c(Cl)c1)N1CCC(CN2CCC(Cc3c[nH]c4ccccc34)CC2)CC1
active: growth inhibition [4] 98%
inactive: growth inhibition [1] 13% | inhibition [2] 24% | inhibition [3] 1% | outcome [5] | outcome [6] | outcome [7] | outcome [8]

COc1ccc2nccc(NC(=O)OC3CCC(NCc4ccc5c(n4)NC(=O)CS5)CC3)c2c1 (stereo not drawn)
inactive: growth inhibition [1] 39% | inhibition [2] 9% | inhibition [3] -6% | outcome [5] | outcome [6] | outcome [7] | outcome [8]
active: growth inhibition [4] 98%

CC(C)(C)c1ccc(CNCCOc2ccc(Nc3nnc(-c4ccc(-c5ncc[nH]5)cc4)o3)c3ccccc23)cc1
inactive: inhibition [2] 43% | inhibition [3] 0% | outcome [5] | outcome [6] | outcome [7] | outcome [8]
active: growth inhibition [1] 88% | growth inhibition [4] 100%

CC(C)(C)c1ccc(NC(=O)c2ccc(CN3CCCN(Cc4cccc(O)c4)CC3)cc2)cc1
active: growth inhibition [1] 62% | inhibition [2] 54% | growth inhibition [4] 102%
inactive: inhibition [3] 1% | outcome [5] | outcome [6] | outcome [7] | outcome [8]

COc1ccc(NC(=O)CCNc2cc(C)nc(Nc3ccccc3)n2)cc1
inactive: growth inhibition [1] 15% | inhibition [2] -9% | inhibition [3] -2% | outcome [5] | outcome [6] | outcome [7] | outcome [8]
active: growth inhibition [4] 92%

N#Cc1cccc(-c2nc(NCc3cccc(C(F)(F)F)c3)nn2-c2cccc(C(F)(F)F)c2)c1
active: growth inhibition [1] 88% | growth inhibition [4] 94%
inactive: inhibition [2] 12% | inhibition [3] 3% | outcome [5] | outcome [6] | outcome [7] | outcome [8]

CCCNCc1ccc(-c2ccc(CN(CCOC)C(=O)CCc3ccc(OC)cc3)cc2)nc1
active: growth inhibition [4] 98%
inactive: growth inhibition [1] 29% | inhibition [2] 11% | inhibition [3] -1% | outcome [5] | outcome [6] | outcome [7] | outcome [8]

Cc1ccc(C(=O)Nc2cccc(-c3ccc(N4CCN(C)CC4)nn3)c2)cc1[N+](=O)[O-]
active: growth inhibition [4] 99%
inactive: growth inhibition [1] 40% | inhibition [2] 32% | inhibition [3] -2% | outcome [5] | outcome [6] | outcome [7] | outcome [8]

O=c1cc(NC[C@H]2CCC[C@@H]2NCc2cc(Br)cc(Br)c2)[nH]c2ccccc12
inactive: growth inhibition [1] 45% | inhibition [2] 21% | inhibition [3] 2% | outcome [5] | outcome [6] | outcome [7] | outcome [8]
active: growth inhibition [4] 101%

Oc1ccc2nc(NCCCc3ccccc3)nc(NCCCc3ccccc3)c2c1
inactive: inhibition [2] 5% | inhibition [3] -3% | outcome [5] | outcome [6] | outcome [7] | outcome [8]
active: growth inhibition [1] 93% | growth inhibition [4] 101%
